Experimental data: PubChem BioAssay (NCATS)
Results filed as inconclusive are left out. Activity calls are given as the source filed them. Calls come from the whole dose curve; as a rule, active = well fitted inhibition curve with a large enough effect; inconclusive = small, poorly fitted or top-dose-only effect; inactive = flat fitted curve, though single readings scatter.

Assays:
Experiment in all cases: qHTS profiling for inhibitors of Plasmodium falciparum proliferation (AID 504749); note: nearly all actives have a fitted effect of over 60% in size
Details in all cases: P. falciparum in erythrocytes, SYBR Green DNA, 72 h; series mostly up to 28.7 µM
[1] = system: C2A
Outline: (§1)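 P. falciparum-infected erythrocytes (0.3% parasitemia, 2.5% hematocrit final) were exposed to compounds for 72 h at 37 C in 5% CO2, then lysed with SYBR Green buffer overnight at room temperature; parasite DNA fluorescence was normalized to artemisinin and DMSO controls.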

[2] = system: CP185
Outline: as §1

[3] = system: CP191
Outline: as §1

[4] = system: CP192
Outline: as §1

[5] = system: CP194
Outline: as §1

[6] = system: CP201
Outline: as §1

[7] = system: CP247
Outline: as §1

[8] = system: CP250
Outline: as §1

[9] = system: CP256
Outline: as §1

[10] = system: CP262
Outline: as §1

[11] = system: CP266
Outline: as §1

[12] = system: CP269
Outline: as §1

[13] = system: CP305
Outline: as §1

[14] = system: CP325
Outline: as §1

[15] = system: CP329
Outline: as §1

[16] = system: ECU
Outline: as §1

[17] = system: FAB9
Outline: as §1

[18] = system: P93_24
Outline: as §1

[19] = system: PC49
Outline: as §1

[20] = system: SC27B
Outline: as §1

Measured: Potency

CO/N=C(\C(=O)N[C@@H]1C(=O)N2C(C(=O)[O-])=C(C[N+]3(C)CCCC3)CS[C@@H]12)c1csc(N)n1
inactive: all assays above

C[C@@H]1C[C@H]2[C@H]3C[C@@H](F)C4=CC(=O)C=C[C@]4(C)[C@@]3(Cl)[C@@H](O)C[C@@]2(C)[C@@H]1C(=O)COC(=O)C(C)(C)C
inactive: all assays above
